Among the data in PubChem BioAssay are growth inhibition values, retold here.

A number with no mark means an inactive call. Activity calls are given as the source filed them.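 How the source made its calls: active means growth inhibition above 50% at the single 2 µM test dose, taken to imply half-maximal potency below 2 µM; inactive means the rest.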

The experiment is described as follows: antimalarial activity against Dd2 strain (AID 2302).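 Further: 0% = DMSO untreated growth and 100% = chloroquine plus artemisinin killed control.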 To be noted: P. falciparum Dd2 in RBCs, LDH growth readout, 72 h; at 2 µM; active compounds read high.
Turning to `COc1ccc2nccc([C@@H](O)CN3CCC(NCc4cc5cc(C)ccc5s4)CC3)c2c1`, the growth inhibition is 74% (active).

`COc1ccccc1N1CCN(C(C(=O)NCc2ccc(C)cc2)c2ccc(C)cc2)CC1` (stereo not given): the growth inhibition is 79% (active).

As for `CNCCNCc1cccc(-c2ccc(-c3nc4ccccc4[nH]3)s2)c1`, the growth inhibition was 9%.

Consider `COc1ccccc1C1CCN(CCCCNC(=O)c2ccc(NC(=O)c3ccc(Cl)cc3)cc2)CC1`, for which the growth inhibition is 12%.

Consider `CN(C)CC(O)C(c1ccccc1)c1cccc(Br)c1` (stereo not given), for which the growth inhibition was 9%.

Consider `CC(C)N1CCN(C(CN2CCN(CCCOc3ccc(-c4ccccc4)cc3)CC2)c2ccc(F)cc2)CC1` (stereo not given), for which the growth inhibition was 100% (active).

On to `CN1CCN(Cc2nc(-c3ccc4c(Nc5ccc(Oc6ccccc6)cc5)ccnc4c3)cs2)CC1`, for which the growth inhibition was 99% (active).

With `CCN(CC)CC#Cc1ccc2[nH]c(C)c(Cl)c(=O)c2c1`, the growth inhibition is 95% (active).

Consider `O=S(=O)(NC1CCCCN(Cc2ccccc2O)C1)c1ccc(C(F)(F)F)cc1` (stereo not given), for which the growth inhibition is 39%.

For the molecule `NC1=NC2(CCCCC2)N(OCCCOc2cccc3ccccc23)C(N)=N1`, the growth inhibition is 96% (active).

Regarding `Cc1cc(C(F)(F)F)nn1-c1ccc(NC(=O)c2ccco2)cc1`, the growth inhibition is 93% (active).

Regarding `NS(=O)(=O)NCCCN1CCN(c2ccccc2)CC1`, the growth inhibition was 73% (active).

Turning to `CC(C)(C)c1ccc(-c2cc3c(ccc4nc(N)nc(N)c43)[nH]2)cc1`, the growth inhibition is 100% (active).

As for `COc1ccccc1CCNc1nc(C)cc(NCCC(=O)NCCOc2ccccc2)n1`, the growth inhibition is 14%.

Regarding `CCOc1cc(C)ccc1N(C1CCN(CCCCNC(=O)c2ccc(-c3ccc(C(F)(F)F)cc3)cc2)CC1)S(=O)(=O)c1ccccc1`, the growth inhibition was 85% (active).

For the molecule `Cc1ccc(NC(=O)N2CCCN(CCCCCNC(=O)/C=C/c3ccc(Cl)c(Cl)c3)CC2)cc1C`, the growth inhibition is 4%.

With `NCc1cccc(-c2ccccc2CNC2CCN(Cc3ccccc3)CC2)c1`, the growth inhibition is 4%.

With `CCc1cc(=O)[nH]c(-n2nc(C)cc2NC(=O)CC(c2ccccc2)c2ccccc2)n1`, the growth inhibition was 75% (active).

Turning to `COc1ccc2nccc([C@@H](O)CN3CCC(NC(=O)Cc4cc5ccccc5s4)CC3)c2c1`, the growth inhibition was 42%.

For the molecule `COc1ccc(C)cc1NC(=O)CSc1nc2cccnc2n1C1CCCCC1`, the growth inhibition is 78% (active).

In the case of `CC(CN(C)C)C(=O)Nc1cccc(-c2cccc(-c3nc4ccccc4[nH]3)c2)c1` (stereo not given), the growth inhibition is 25%.

As for `CN(C)c1ccc(Br)c(Br)c1`, the growth inhibition was -4%.

As to `CCCCCN1CCC(CNS(=O)(=O)c2ccc(C(=O)Nc3cccc(C(F)(F)F)c3)cc2)CC1`, the growth inhibition was 13%.

In the case of `CN(C)CCN(C)Cc1ccc(-c2ccc(NS(=O)(=O)c3cccc4cccnc34)cc2)cc1`, the growth inhibition was 16%.

With `O=C(NCC1CCC(C(=O)O)CC1)c1ccc(/C=C/C(=O)N2CCc3ccccc3C2c2ccc3c(c2)OCO3)cc1` (stereo not given), the growth inhibition is 17%.

`O=C(Nc1ccc([N+](=O)[O-])cc1)Nc1cc(C(F)(F)F)ccc1F`: the growth inhibition is 46%.

For the molecule `CN1CCN(c2ccnc3ccc(NC(=O)Nc4ccc(Br)cc4)cc23)CC1`, the growth inhibition was 99% (active).

As for `COc1ccc(Nc2nccc(NCCNC(=O)Nc3cc(C)ccc3C)n2)cc1`, the growth inhibition is -3%.

As for `CCOc1cc(NC(=O)Nc2ccnc3ccccc23)cc(OC)c1`, the growth inhibition was 73% (active).

As for `NC(N)=NC(=O)Nc1cc(Cl)c(Cl)c(Cl)c1`, the growth inhibition is 100% (active).

Take `CC(C)(C)c1ccc(OCCCON2C(N)=NC(N)=NC2(C)C)cc1`: the growth inhibition was 76% (active).

For the molecule `COc1cc(OC)cc(-c2nn(-c3ccc([N+](=O)[O-])cc3Cl)c(=S)n2CC2CCCO2)c1` (stereo not given), the growth inhibition was 98% (active).

With `CN1CCN(c2ccnc3ccc(NC(=O)Cc4ccc5ccccc5c4)cc23)CC1`, the growth inhibition was 89% (active).

Regarding `O=C(Nc1ccccc1)N(Cc1ccc(-c2ccc(CNC3CCCC3)cc2)cc1)C1CCN(Cc2ccccc2)CC1`, the growth inhibition was 61% (active).

Take `CCCCN(CCCC)CCCCNc1c2ccc(Cl)cc2nc2ccc(OC)cc12`: the growth inhibition was 96% (active).

With `CC(C)(CNC(=O)/C=C/c1ccc(Cl)c(Cl)c1)CNc1cc(=O)c2ccccc2[nH]1`, the growth inhibition is 29%.

In the case of `CC(C)CNCc1ccc(-c2ccc(CNC3CCN(Cc4ccccc4)CC3)cc2)cc1`, the growth inhibition is 96% (active).

In the case of `CCN(CC)CCNc1ccnc2[nH]c3ccc(C)cc3c12`, the growth inhibition is 81% (active).

In the case of `CN1CCN(c2ccnc3ccc(NC(=O)Nc4cccc(C#N)c4)cc23)CC1`, the growth inhibition was 96% (active).

As to `CC(O)C1CCCCN1C(=O)c1cccc(-c2cccc(-c3nc4ccc(C(F)(F)F)cc4[nH]3)c2)c1` (stereo not given), the growth inhibition is 100% (active).
